Data published in PubChem BioAssay (NCATS).
Records with an inconclusive call do not appear. Active and inactive are the calls of the source. Calls follow the shape of the dose curve; as a rule, active = well fitted curve in the direction sought with a large enough effect; inconclusive = small, poorly fitted or top-dose-only effect, or another doubt; inactive = no such curve, though single readings can be large; an effect the other way counts as inactive or inconclusive.

How the values were obtained:
[1] = Primary redox qHTS assay for identification of artifact compounds. (AID 1845223)
Method in brief: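 Redox-cycling detection via DTT (250 uM final) oxidation coupled to Amplex Red (25 uM)/HRP (250 mU/mL) in HBSS. 15 min preincubation plus 30 min after DTT, room temperature. Ex/Em 525/598 nm; 4-parameter Hill fit against DMSO and 10 uM DA3003.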

[2] = Quantitative High-Throughput drug screen in 47 multiple myeloma cell lines against the NCATS MIPE library collection: Delta47_JCRB cell viability assay (AID 1918925; also: nearly all actives have a fitted effect of over 45% in size; also: potency is read from the fitted curve at half-maximal effect)
Method in brief: (§1)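 Approved and investigational drugs from MIPE 4.0 were added by pin tool to 500 cells per well. After 48 hours at 37C, ATP-based CellTiter-Glo luminescence indicated remaining viability.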

[3] = Quantitative High-Throughput drug screen in 47 multiple myeloma cell lines against the NCATS MIPE library collection: AMO1_DSMZ cell viability assay (AID 1918927; also: nearly all actives have a fitted effect of over 30% in size; also: potency is read from the fitted curve at half-maximal effect)
Method in brief: as §1

[4] = Quantitative High-Throughput drug screen in 47 multiple myeloma cell lines against the NCATS MIPE library collection: ARP1_JJKsccF8 cell viability assay (AID 1918928; also: potency is read from the fitted curve at half-maximal effect; nearly all actives have a fitted effect of over 40% in size)
Method in brief: (§2)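 Viability screen: myeloma cells (500/well) incubated 48 h at 37 °C, humidified 5% CO2, with pinned library compounds; CellTiter-Glo added, luminescence read; DMSO wells set 100%, medium-only wells 0%.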

[5] = Quantitative High-Throughput drug screen in 47 multiple myeloma cell lines against the NCATS MIPE library collection: ARD_JJKsccE7 cell viability assay (AID 1918929; also: potency is read from the fitted curve at half-maximal effect)
Method in brief: as §1

[6] = Quantitative High-Throughput drug screen in 47 multiple myeloma cell lines against the NCATS MIPE library collection: Karpas620_DSMZ cell viability assay (AID 1918959); also: nearly all actives have a fitted effect of over 30% in size; also: potency is read from the fitted curve at half-maximal effect
Method in brief: (§3)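 Steps: seed 500 cells per well; pin-transfer MIPE 4.0 library; incubate 48 h at 37C, 5% CO2, humidified; add CellTiter-Glo, 5 min room temperature; read luminescence.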

[7] = Quantitative High-Throughput drug screen in 47 multiple myeloma cell lines against the NCATS MIPE library collection: KMM1_JCRB cell viability assay (AID 1918960); also: nearly all actives have a fitted effect of over 30% in size; also: potency is read from the fitted curve at half-maximal effect
Method in brief: as §2

[8] = Quantitative High-Throughput drug screen in 47 multiple myeloma cell lines against the NCATS MIPE library collection: Karpas417_ECACC cell viability assay (AID 1918961); settings: Karpas417 myeloma viability, CellTiter-Glo ATP luminescence, 48 h; viability (% of DMSO): at 45.8 µM (top of the series); also: potency is read from the fitted curve at half-maximal effect
Method in brief: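 CellTiter-Glo luminescence (ATP) after 48 h compound exposure, 37C/5% CO2; 500 cells/well; MIPE 4.0 approved/investigational drugs pinned in; DMSO = 100%, media only = 0% viability.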

[9] = Quantitative High-Throughput drug screen in 47 multiple myeloma cell lines against the NCATS MIPE library collection: EJM_DSMZ cell viability assay (AID 1918926; also: nearly all actives have a fitted effect of over 30% in size; also: potency is read from the fitted curve at half-maximal effect)
Method in brief: as §1

[10] = Quantitative High-Throughput drug screen in 47 multiple myeloma cell lines against the NCATS MIPE library collection: FR4_PLB cell viability assay (AID 1918924; also: potency is read from the fitted curve at half-maximal effect; nearly all actives have a fitted effect of over 35% in size)
Method in brief: as §3

CC1(C)CC(=O)c2c(C(F)(F)F)nn(-c3ccc(C(N)=O)c(NC4CCC(OC(=O)CN)CC4)c3)c2C1 (stereo not drawn)
inactive: Potency [1]
active: Potency [2] 0.166 µM | Potency [3] 0.148 µM | Potency [4] 0.235 µM | Potency [5] 0.0935 µM | Potency [6] 0.264 µM | Potency [7] 0.132 µM

CCNC(=O)Nc1ccc2ncc(Nc3ccc(C)cc3)nc2n1
active: Potency [2] 3.32 µM | Potency [3] 2.35 µM | Potency [5] 3.72 µM | Potency [6] 1.87 µM | Potency [7] 2.64 µM | Potency [8] 0.059 µM
inactive: Potency [1]

COc1cccc(-c2ccc(NC(=O)C3=C(C(=O)O)CCC3)c(F)c2)c1
active: Potency [3] 6.62 µM | Potency [4] 16.6 µM
inactive: Potency [1] | Potency [9] | Potency [6]

O=C(O)CCCc1c[nH]c2ccccc12
inactive: Potency [1] | Potency [2] | Potency [9] | Potency [5] | Potency [6] | Potency [7]

C[C@]12CC[C@H](O)CC1=CCC1C2CC[C@]2(C)C(n3cnc4ccccc43)=CCC12 (stereo partly drawn)
active: viability (% of DMSO) [8] 109%
inactive: Potency [1] | Potency [3] | Potency [6] | Potency [7]

Nc1nccc(Oc2ccc(NC(=O)c3c[nH]cc(-c4ccc(F)cc4)c3=O)cc2F)c1Cl
active: Potency [2] 16.6 µM | Potency [9] 5.9 µM | Potency [3] 2.35 µM | Potency [4] 14.8 µM | Potency [5] 6.62 µM | Potency [7] 2.96 µM
inactive: Potency [1]

COc1cc2c(Nc3ccc(NC(=O)c4ccccc4)cc3)ncnc2cc1OCCCN1CCOCC1
inactive: Potency [1]
active: Potency [4] 20.9 µM | Potency [7] 6.62 µM | viability (% of DMSO) [8] 112%

CCOC(=O)C1=C(C)NC2=C(C(=O)CC(C)(C)C2)C1c1ccc(-c2ccccc2)cc1 (stereo not drawn)
inactive: Potency [1]
active: Potency [10] 20.9 µM | Potency [4] 23.5 µM

O=C(CCCCCCC(=O)Nc1ccc([C@H]2O[C@@H](CSc3nc(-c4ccccc4)c(-c4ccccc4)o3)C[C@@H](c3ccc(CO)cc3)O2)cc1)NO
inactive: Potency [1] | Potency [5] | Potency [7]
active: Potency [10] 11.8 µM | Potency [4] 10.5 µM

NCC(=O)Nc1ccc(-n2nc(C(F)(F)F)cc2-c2ccc3c(ccc4ccccc43)c2)cc1
inactive: Potency [1] | Potency [6]
active: Potency [2] 18.7 µM | Potency [9] 23.5 µM | Potency [3] 0.0662 µM | Potency [4] 23.5 µM | Potency [7] 5.26 µM

CCN(CC)CCNC(=O)c1ccc2nc(-c3ccccc3)c(-c3ccc(CN4CCC(n5c(=O)[nH]c6ccccc65)CC4)cc3)nc2c1
active: Potency [10] 14.8 µM | Potency [3] 1.05 µM | Potency [5] 2.64 µM | Potency [6] 0.935 µM | Potency [7] 1.66 µM | Potency [8] 1.05 µM
inactive: Potency [1]
